Source: PubChem BioAssay (NCATS)
Where “and” joins values, the source holds several entries; their conditions need not be identical. Equal entries are not always repeated. Results filed as inconclusive are left out. Calls of active or inactive are those of the source. The call rests on the fitted dose curve; in most records, active means well fitted cell-killing curve with a large enough effect; inconclusive means small, poorly fitted or top-dose-only effect, or effect the other way; inactive means no such curve, though single readings can be large or run the other way.

experiment: Viability qHTS for spleen associated tyrosine kinase inhibitor (SYKi) drug resistant MV4-11 cells (AID 1963824); conditions: SYKi-resistant MV4-11 viability, CellTiter-Glo, 72 h; series mostly up to 45 µM; viability, % of control: at the top concentration; further: nearly all actives have a fitted effect of over 35% in size
Method in brief: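 CellTiter-Glo luminescence, read 10 min after reagent addition, reports viability after a 72 hr compound exposure. Cells are an MV4-11 line made resistant to SYK inhibition, seeded at 500 per well onto compound-containing plates.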
Potency means the concentration at half of the fitted maximal effect.

Compound	Potency	viability, % of control
CCOc1ccc(Cc2nccc3cc(OCC)c(OCC)cc23)cc1OCC	0.15 µM (active)	
C[C@]1(C(=O)Nc2ccc(F)nc2)CCCN1c1nc(Nc2cc(C3CC3)[nH]n2)c2cccn2n1	1.64 µM (active)	
C=C1CCC2[C@](C)(CO)CCC[C@@]2(C)[C@@H]1CCC1=CCOC1=O (stereo not given in full)	7.18 µM (active)	
CC(C)CC(=O)O[C@@H]1O[C@H](CO)[C@@H](O[C@H]2O[C@H](C)[C@@H](N[C@H]3C=C(CO)[C@@H](O[C@H]4O[C@H](CO)[C@@H](O[C@H]5O[C@H](CO)[C@@H](O[C@H]6O[C@H](CO)[C@@H](O)[C@H](O)[C@H]6O)[C@H](O)[C@H]5O)[C@H](O)[C@H]4O)[C@H](O)[C@H]3O)[C@H](O)[C@H]2O)[C@H](O)[C@H]1O		101% [at 9.25 µM] (inactive)
Nc1ncnc2c1c(I)cn2C1OC(CO)C(O)C1O (stereo not given)	0.411 µM (active)	
NC(=O)N1CCC(CC(=O)N2CCC(C3c4ncc(Br)cc4CCc4cc(Cl)cc(Br)c43)CC2)CC1 (stereo not given)	2.06 µM (active)	
O=[N+]([O-])c1ccc(-[n+]2nc(-c3ccccc3)nn2-c2ccc(I)cc2)cc1		57.5% (inactive)
CC(=O)O[C@@H]1CC(C)=C2[C@H]1[C@H](C)CC[C@H]2/C=C(\C)C(=O)O	16.4 µM (active)	
C/C=C/C=C/C(=O)O[C@@H]1C=C2COC(=O)[C@]2(O)[C@@]2(C)CCCC(C)(C)[C@H]12	16.1 µM (active)	
COc1ccc2c(c1O[C@H]1CCNC1)CCC2		70.4% (inactive)
CC1=CCC(C(C)(C)O[C@@H]2O[C@H](CO[C@@H]3O[C@@H](C)[C@H](O)[C@@H](O)[C@H]3O)[C@@H](O)[C@H](O)[C@H]2O)CC1 (stereo not given in full)		94.6% [at 17.3 µM] (inactive)
O=C(/C=C/n1cnc(-c2cc(C(F)(F)F)cc(C(F)(F)F)c2)n1)NNc1cnccn1	1.46 µM (active)	
Cn1c(CO)c(-c2ccccc2)c2cc([N+](=O)[O-])ccc21	23.1 µM (active)	
CC1=C2C[C@H]3OC(=O)[C@H](O)[C@@]4(O)[C@@H](C)[C@@H](O)[C@H](O)C([C@@]2(C)[C@H](O)[C@@H](O)C1)[C@@]34C (stereo not given in full)	14.3 µM (active)	
Cc1cc(F)ccc1[C@H]1C[C@@H](N2CCN3C(=O)CC[C@H]3C2)CCN1C(=O)N(C)[C@H](C)c1cc(C(F)(F)F)cc(C(F)(F)F)c1	5.17 µM (active)	
COc1ccc2c(c1)OC[C@]1(O)c3cc4c(cc3O[C@H]21)OCO4		71.9% (inactive)
CC(C)=CCc1cc(O[C@@H]2O[C@H](CO[C@@H]3OC[C@](O)(CO)[C@H]3O)[C@@H](O)[C@H](O)[C@H]2O)ccc1O		108% [at 17.3 µM] (inactive)
O=C(/C=C/c1cccnc1)c1ccncc1	6.51 µM (active)	
COc1ccc(CCC(=O)O)c(O[C@@H]2O[C@H](CO)[C@@H](O)[C@H](O)[C@H]2O)c1		90.4% (inactive)
CN1CCC(c2cn(C)c3ccc(OS(=O)(=O)c4c(F)cccc4F)cc23)CC1	14.6 µM (active)	

Compound	Potency	viability, % of control
C[C@@H]1C[C@@H](O)[C@@]2(CO)C(CO)=CCC[C@@H]2[C@@]12C[C@@H](c1ccoc1)OC2=O		89.1% (inactive)
Cc1ccccc1C(=O)Nc1ccc(C(=O)N2CCC[C@@H](O)c3cc(Cl)ccc32)c(C)c1	20.6 µM (active)	
CC/C=C\[C@H](O)[C@H](O)C1=C(C)C(=O)[C@]2(O1)C(=O)N[C@@](O)(C(=O)c1ccccc1)[C@@H]2O		83.6% [at 17.3 µM] (inactive)
CCN(CC)CCOCCOC(=O)C(CC)(CC)c1ccccc1	23.1 µM (active)	
COC(=O)CC(O)CC(O)/C=C/c1c(C)ccc2c1C(OC(C)=O)CC(C)C2 (stereo not given)	1.8 µM (active)	
C=CC(C)(C)C12CC3C(=O)NC(Cc4cnc[nH]4)C(=O)N3C1Nc1ccccc12 (stereo not given)		83% (inactive)
C=CCCN1CCC2(CC1)CN(C(=O)c1c(F)cccc1F)c1ccc(Cl)cc12	10.3 µM (active)	
C[C@@H]1O[C@@H](O[C@H]2[C@H](O[C@H]3CC[C@@]4(C)C(CC[C@]5(C)C4C=C[C@]46OC[C@@]7(CCC(C)(C)C[C@H]74)[C@@H](O)C[C@]65C)[C@]3(C)CO)O[C@H](CO)[C@@H](O)[C@@H]2O[C@@H]2O[C@H](CO)[C@@H](O[C@@H]3O[C@@H](C)[C@H](O)[C@@H](O)[C@H]3O)[C@H](O)[C@H]2O)[C@H](O)[C@H](O)[C@H]1O (stereo not given in full)	4.37 µM (active)	
NC(=O)c1cnc(-c2ccc(C3(N)CCC3)cc2)c(-c2ccccc2)c1	20.9 µM (active) and 580 nM (active)	
COc1cn(-c2ccc(-n3cccn3)cc2F)nc(-c2ccnn2-c2ccccc2)c1=O		83.2% (inactive)
C[C@H]1[C@H](C)CC[C@]2(C(=O)OC3OC(CO)C(O)C(O)C3O)CC[C@]3(C(=O)O)C(=CCC4[C@@]5(C)CC[C@H](O[C@@H]6O[C@@H](C)[C@H](OC7OC(CO)C(O)C(O)C7O)[C@@H](O)[C@H]6O)C(C)(C)C5CC[C@]43C)[C@H]12 (stereo not given in full)		108% [at 9.25 µM] (inactive)
CN(C)c1ccc2c(c1)OC(N)=C(C#N)C2c1cccc(C(F)(F)F)c1 (stereo not given)	0.184 µM (active)	
CC(=O)O[C@@H]1[C@@H](O)[C@H](O[C@@H]2[C@@H](O)[C@@H](O)[C@H](O[C@H]3[C@H](O[C@H]4[C@H](O[C@H]5CC[C@@]6(C)C(CC[C@]7(C)C6CC=C6[C@@H]8CC(C)(C)CC[C@]8(C(=O)O)CC[C@]67C)[C@]5(C)CO)O[C@H](CO)[C@@H](O)[C@@H]4O)OC[C@@H](O)[C@@H]3O)O[C@H]2C)OC[C@H]1O (stereo not given in full)	3.9 µM (active)	
COc1ccc([C@@]2(O)c3c(ccc4c3OC(C)(CCC=C(C)C)C=C4)NC(=O)[C@@H]2OC)cc1 (stereo not given in full)		21.9% [at 17.3 µM] (inactive)
CC(=O)Nc1cccc(-c2csc(Nc3cc(C)ccn3)n2)c1	16.4 µM (active)	
CC(=O)N1c2ccc(-c3ccc(C(=O)O)cc3)cc2C(Nc2ccc(Cl)cc2)CC1C (stereo not given)	0.0461 µM (active)	
C[C@@H](Oc1cc(-n2cnc3ccc(OC4CCN(C)CC4)cc32)sc1C(N)=O)c1ccccc1Cl	0.013 µM (active)	
O=C1Cc2c([nH]c3ccc([N+](=O)[O-])cc23)-c2ccccc2N1	0.502 µM (active)	
O=C1Nc2ccccc2C(O)(c2ccccc2)C1O (stereo not given)		53.4% (inactive)
CC1(CO)CCCC2(C)C3COC(=O)C3=CC(O)C12 (stereo not given)		81.4% (inactive)
